Screening results from PubChem.
HCMV inh: qHTS Assay for inhibitors of the human cytomegalovirus (HCMV); 410,000 tested, 4.5% active; HFF cells, HCMV-luciferase reporter, 72 h; hits give low values; activity change, negative = inhibition, % at 57.5 µM; in the data active means activity change below about -60%; inconclusive means no clear call, values can overlap the other calls; inactive means above about -39%
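After 16 h attachment at 37C, HFF cells received test compound and HCMV-luciferase (1 PFU/cell); reporter luminescence read 72 h later, data normalized against buffer-only and known inhibitor Salinomycin.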
Giardia FBPA inh: qHTS Assay for Inhibitors of Fructose-1,6-bisphosphate Aldolase from Giardia Lamblia; Potency, µM (top dose mostly 59.6 µM), without a hit: top-dose activity, negative = inhibition, usual class: inhibitors; purified Giardia FBPA; 290,000 tested, 0.71% active; further: potency means the concentration at half of the fitted maximal effect; nearly all actives have a fitted effect of over 55% in size
Target sequence (A8B2U2 whole entry, looked up): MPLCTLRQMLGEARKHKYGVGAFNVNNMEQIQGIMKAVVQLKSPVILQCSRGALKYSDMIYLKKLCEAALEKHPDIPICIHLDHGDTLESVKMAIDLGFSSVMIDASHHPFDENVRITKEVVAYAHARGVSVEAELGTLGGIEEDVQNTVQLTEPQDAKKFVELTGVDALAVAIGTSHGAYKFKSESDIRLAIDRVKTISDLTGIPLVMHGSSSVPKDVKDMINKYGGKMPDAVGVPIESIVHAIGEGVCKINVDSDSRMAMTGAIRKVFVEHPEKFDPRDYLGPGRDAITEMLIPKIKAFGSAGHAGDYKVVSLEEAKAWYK
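Giardia FBPA (40 nM reagent) was preincubated 10 min at RT with compound (up to 57.5 uM final), then substrate plus GAPDH/TPI/NAD/arsenate coupling system with diaphorase/resazurin was added; resorufin fluorescence (525/598 nm) was read after 20 min.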
Pf growth 48h: Primary qHTS for delayed death inhibitors of the malarial parasite plastid, 48 hour incubation | P. falciparum luciferase growth in erythrocytes, 48 h | AID 504832, 2011 | Potency, µM (titrated, usually from 28.7 µM), inactives show top-dose activity change, negative = inhibition, most hits filed as inhibitors | 310,000 tested, 5.9% active; further: potency means the concentration at half of the fitted maximal effect
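Firefly luciferase activity from engineered P. falciparum reports growth; inhibitors lower the luminescent signal. Cultures contained 2% hematocrit erythrocytes at 0.1% final parasitemia.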
Sm TGR inh: qHTS Assay for the Inhibitors of Schistosoma Mansoni Peroxiredoxins. Schistosoma mansoni thioredoxin glutathione reductase (TGR), Q962Y6. purified TGR, DTNB reduction, TNB absorbance 405 nm. 360,000 tested, 3% active. Potency, µM (series often up to 114 µM), without a hit: top-dose activity change, negative = inhibition, actives largely listed as inhibitors; further: potency means the concentration at half of the fitted maximal effect; nearly all actives have a fitted effect of over 60% in size
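First, TGR (20 nM dispensed) and NADPH were mixed with compound. Second, a 15 min room-temperature incubation followed. Third, further NADPH and then DTNB were added to start the reaction. Finally, TNB absorbance was monitored kinetically.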
Pf growth 96h: Primary qHTS for delayed death inhibitors of the malarial parasite plastid, 96 hour incubation; 320,000 tested, 6.9% active; Potency, µM (titrated, usually from 28.7 µM), for inactives: at the highest dose activity change, negative = inhibition, usual class: inhibitors; P. falciparum luciferase reporter growth, 96 h; further: potency means the concentration at half of the fitted maximal effect
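Two-generation exposure (96 h) targets delayed-death phenotype. Reporter parasites carrying integrated firefly luciferase, in red cells at 2% hematocrit and 0.05% parasitemia final, kept at 37 C, 5% CO2; luminescence loss indicates inhibition.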
* marks the source's active call; other numbers are inactive results; ? = inconclusive; · = no result shown; [ ] = another dose, or the depositor's remark. Compounds with a hit are over-represented: about 14% of the library has one in this group of screens. Unless noted, the call rests on the fitted dose curve; in most records, active means well fitted curve in the direction sought with a large enough effect; inconclusive means small, poorly fitted or top-dose-only effect, or another doubt; inactive means no such curve, though single readings can be large; an effect the other way counts as inactive or inconclusive. On the % scale 0 is the no-effect control and ±100 the full control effect.

SMILES | HCMV inh | Giardia FBPA inh | Pf growth 48h | Sm TGR inh | Pf growth 96h
O=C(Nc1nc2n(n1)C(c1ccc(F)cc1)C=C(c1ccc(Cl)cc1)N2)c1ccco1 (centres undefined) | ? | · | · | 0.4% | ·
BrC(/C=N/Nc1nc(N2CCOCC2)nc(N2CCOCC2)n1)=C/c1ccccc1 | 77.1 | -3.6% | 11.7µM* | 0.0% | 0.0%
CCCCN1C(=O)C(O)(CC(=O)c2ccc(CC)cc2)c2cc(Br)ccc21 (centres undefined) | -78.8* | · | · | -6.8% | ·
Cc1ccc2sc(N(CCCN(C)C)C(=O)c3ccco3)nc2c1C | -61.9* | · | · | -2.2% | ·
COc1ccc(/C=C2/C(=O)N(c3nc4ccccc4s3)N=C2CSc2ccc(Cl)cc2)cc1 | -32.3 | -14.2% | 16.1% | -14.4% | 3.8%
COc1ccc(OC)c(NC(=O)NNS(=O)(=O)c2ccc(C)cc2C)c1 | -62.0* | · | 9.0% | 2.2% | -13.4%
CC1(C)CC(=O)C2=C(C1)Nc1cc3c(cc1C2c1ccc2c(c1)OCO2)OCO3 (centres undefined) | -25.2 | -27.4% | · | -18.8% | 35.7%
CC1CCN(S(=O)(=O)c2cc3c4c(c2)CC(=O)N4CCC3)CC1 | 1.7 | · | · | 6.6% | ·
O=C(c1ccccc1)N1N=C(c2ccccc2)CC1c1ccccc1 (centres undefined) | 26.6 | -0.3% | · | -16.8% | 2.33µM*
O=C1CC(N2CCCCCC2)C(=O)N1c1ccc(F)cc1 (centres undefined) | -11.1 | 2.5% | 4.5% | 10µM* | 13.5%
O=C(CN1C(=O)CCC1=O)Nc1nc(-c2ccc3ccccc3c2)cs1 | ? | -7.3% | 133.0% | -4.9% | 83.8%
O=C(Nc1ccc(F)c(Cl)c1)Nc1nnc([C@H]2C[C@H](O)[C@@H](CO)O2)s1 | -3.7 | · | · | · | ·
N#Cc1ccc(NC(=O)Cn2c3[n+](c4ccc(C(F)(F)F)cc42)CCCCC3)cc1 | ? | 0.9% | 11.7µM* | -8.8% | 4.65µM*
COc1ccc(NS(=O)(=O)c2cc(NC(=O)Cc3c(F)cccc3Cl)ccc2OC)cc1 | -29.0 | · | 5.86µM* | -5.5% | ?
COc1cccc(C2CC(=O)Nc3c2c(=O)nc2c(C)cccn32)c1 (centres undefined) | -20.3 | · | · | 0.2% | ·
CCN(CC(=O)NCc1ccc(Cl)cc1)C(=O)c1cnc(Cl)c(Cl)c1 | -62.6* | 7.8% | 20.7% | -6.9% | 15.3%
O=C(c1ccc(Br)c(S(=O)(=O)N2CCCCC2)c1)N1CCCCC1 | 59.3 | 3.4% | ? | -6.2% | ?
O=C1OCCC1(c1ccccc1)c1ccccc1 | -14.9 | · | -18.9% | -7.6% | ?
CC1CCN(c2c(NCc3ccc(C(=O)NCC4COc5ccccc5O4)cc3)c(=O)c2=O)CC1 (centres undefined) | 23.8 | · | · | · | ·
CC(=NNC(=S)N1CC2CCC(CC2)C1)c1cnccn1 | -95.8* | · | · | · | ·
O=C(CC1C(=O)NCCN1Cc1ccccc1C(F)(F)F)NC1CCCC1 (centres undefined) | 33.3 | -19.3% | 29.8% | 39.8µM* | -29.8%
CS(=O)(=O)N1CCc2cc(C(=O)Nc3ccc(O)cc3)ccc21 | 17.8 | 1.7% | -7.2% | -15.4% | ?
Cc1ccc(N(C)S(=O)(=O)c2cccc(C(=O)Nc3ccc(C)cn3)c2)cc1 | -23.4 | · | 2.08µM* | -0.9% | 5.22µM*
C=C1CCC2C(C)(CO)C(O)CCC2(C)C1C/C=C1\C(=O)OCC1O (centres undefined) | · | 9.4% | · | · | ·
Cc1c(C(=O)OCC(C)C)[nH]c2c1C(=O)CC(c1ccco1)C2 (centres undefined) | -76.7* | -10.4% | 11.7µM* | ? | 0.0%
SMILES | HCMV inh | Giardia FBPA inh | Pf growth 48h | Sm TGR inh | Pf growth 96h
COc1ccc(Nc2c3c(nc4ccc(NC(=O)/C=C/c5cc(OC)c(OC)c(OC)c5)cc24)CCCC3)cc1OC | -102.4* | · | · | -0.5% | ·
c1ccc(C[C@H]2CNCCN2CC2(c3ccccc3)CC2)cc1 | 28.5 | · | ? | 44.7µM* | ?
CC(=O)Nc1ccc(S(=O)(=O)NC2=C(N3CCN(Cc4ccccc4)CC3)C(=O)c3ccccc3C2=O)cc1 | 24.4 | ? | · | -6.1% | 1.17µM*
O=C(CNc1ccc(C(F)(F)F)cc1)Nc1cccc(S(=O)(=O)N2CCCCC2)c1 | -24.9 | · | · | · | ·
CC1CCN(S(=O)(=O)c2ccc(C(=O)Nc3sccc3C(N)=O)cc2)CC1 | 20.0 | 1.3% | ? | -1.6% | 8.28µM*
Cc1nnc(NC(=O)c2oc3ccccc3c2C)s1 | 122.9 | · | 116.4% | 1.6% | 201.0%
Nc1c(C(=O)Nc2ccc(OC(F)(F)F)cc2)sc2nc3c(cc12)N1CCC3CC1 | -78.4* | · | · | 1.7% | ·
Cc1noc(C)c1COc1ccc(C(=O)N2CCN(S(=O)(=O)c3cccc(F)c3)CC2)cc1 | 6.4 | · | · | · | ·
CC1Cc2ccccc2N1C(=O)CN1CCN(Cc2ccccc2)CC1 (centres undefined) | -3.2 | ? | 3.9%[0.00184 µM] | 0.0% | 29.5%
O=C(CCN1CCN(c2ccccc2F)CC1)Nc1ccc2c(c1)OCO2 | -22.6 | -2.0% | -5.2% | -24.4% | 3.29µM*
CC(=O)c1cccc(-c2ccnc3c2CC(C(=O)Nc2cccnc2)O3)c1 (centres undefined) | -15.0 | · | · | · | ·
Nc1c(C(=O)NCCN2CCOCC2)c2nc3ccccc3nc2n1CCc1ccccc1F | -8.0 | -5.1% | ? | 3.7% | 13.1µM*
COc1ccc(C)cc1NC(=O)C(Sc1nnnn1C)c1ccccc1 (centres undefined) | -24.6 | 4.6% | -22.9% | 0.2% | 24.2%
CCCn1c(N)c(N(CCOC)C(=O)Cc2ccc(S(=O)(=O)N3CCOCC3)s2)c(=O)[nH]c1=O | -15.7 | · | 11.4% | -20.0% | -3.6%
O=c1ccc(-c2nc3cc(Cl)ccc3n2Cc2ccccc2)c[nH]1 | 29.2 | 0.8% | ? | 10.2% | 9.28µM*
O=C(NCCCSc1ccccc1)c1cc(Br)ccc1O | -79.0* | · | 11.4% | 7.4% | -19.2%
COc1ccc(CC(=O)NCc2csc(-c3cccs3)n2)cc1OC | -22.9 | 2.2% | -22.4% | -7.5% | ?
CC(=O)c1ccc(-c2ccc(C(=O)N(C)Cc3nc4ccccc4c(=O)[nH]3)o2)cc1 | -30.4 | · | ? | ? | ?
CC1(C)CC(NC(=O)c2cccc(S(=O)(=O)N(Cc3ccccc3)c3ccccc3)c2)CC(C)(C)N1 | -17.5 | · | 10.4µM* | 0.5% | 13.1µM*
Cc1ccc(-c2cc(C(=O)Nc3cccc(S(=O)(=O)N(C)C)c3)c3ccccc3n2)o1 | -31.1 | -8.0% | ? | 22.4µM* | ?
Cc1c(C(=O)N(C)C)sc2c1c(=O)n(-c1ccccc1C(F)(F)F)c(=O)n2Cc1cccc(F)c1 | 1.5 | · | · | 8.0% | ·
CCCCNC(=O)c1cn(CC)c2ccc(S(=O)(=O)N3CCCCCC3)cc2c1=O | 5.2 | · | ? | -11.7% | -23.1%
COc1ccc(N(Cc2ccccc2)S(=O)(=O)c2cccc(C(=O)NC3=NCCS3)c2)cc1 | -13.3 | 13.3% | 3.4% | 6.1% | ?
O=C(CCS(=O)(=O)c1nc(-c2ccc3c(c2)OCO3)cc(C(F)(F)F)n1)Nc1ccc(Br)cc1 | -98.8* | · | · | -8.9% | ·
CCOC(=O)c1nn(-c2ccc(Br)cc2)cc1C(=O)c1cccc2ccccc12 | -25.8 | 0.4% | 56.6% | -19.5% | 48.3%
